Laboratory results: PubChem BioAssay
Records with an inconclusive call do not appear. Active and inactive are the calls of the source. Unless noted, no stated cut-off is given here; in the data, active means percent of DMSO control GFP below about 86%; inactive means the rest, inconclusive results apart.

Assays:
[1] = yeast TOR pathway RPL19A-GFP modulators, primary screen, cell-based, S. cerevisiae, multiplex flow cytometry (AID 1862);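 further: lower values mimic rapamycin by blocking the RPL19A rise seen in DMSO cells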; conditions: S. cerevisiae RPL19A-GFP strain, flow cytometry fluorescence, 3 h; at 10 µM; stronger effect = lower value
[2] = modulators of MEP2-GFP levels in yeast, primary screen, S. cerevisiae, multiplex flow cytometry (AID 1867;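 active means GFP response, as percent of the DMSO control, above the screen-wide mean plus 3 SD, about 139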;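 further: median GFP channel fluorescence of barcode-gated MEP2-GFP cells measured by flow cytometry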); conditions: S. cerevisiae MEP2-GFP strain, 3 h, at 10 µM, stronger effect = higher value, 100% means same as DMSO wells
[3] = modulators of CIT2-GFP expression in yeast, primary screen, S. cerevisiae, GFP fusion, multiplex flow cytometry (AID 1870;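 active means percent response above a set limit, the screen-wide mean plus 3 SD, cut at about 130% in these data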;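 further: barcoded CIT2-GFP strain pooled with four other GFP strains with rapamycin as positive control; median GFP fluorescence per well over plate mean of DMSO wells so 100% = DMSO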); conditions: 3 h, at 10 µM, stronger effect = higher value
[4] = modulators of LAP4-GFP expression in yeast, primary screen, S. cerevisiae, multiplex flow cytometry (AID 1873;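 active means GFP signal, as percent of the solvent control, above the screen mean plus 3 SD, about 149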); conditions: 3 h, at 10 µM, stronger effect = higher value
[5] = modulators of AGP1-GFP expression in yeast TOR pathway, primary screen, cell-based, multiplex flow cytometry, S. cerevisiae (AID 1887;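 active means GFP signal above the screen-wide mean plus 3 SD, that is over about 124.5% of the solvent control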;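 further: AGP1-GFP fusion strain of S. cerevisiae within a five-strain barcoded multiplex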); conditions: 3 h, at 10 µM, stronger effect = higher value
[6] = inhibitors of CD8+ T cell-vesicle binding, pilot screen, LFA-1/ICAM-1 modulator project, MLPCN validation set, flow cytometry (AID 2523;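 active means response below a set limit, under 55% cells CD8-positive and vesicle-bound, and CD8 cells' 90th-percentile brightness under 279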;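 on vesicle binding response: mean PE anti-B7-1 fluorescence of CD8+ cells relative to row control; 100% = QL9-loaded vesicles with DMSO vehicle in the same plate row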); conditions: 2C mouse CD8+ T cells, at 7 µM, stronger effect = lower value; double positive events: measured here: CD8+/vesicle+ event percentage
[7] = target: Integrin beta-1 (Homo sapiens) + Integrin alpha-4 (Homo sapiens) (UniProt P13612+P05556); assay: inhibition of HUTS-21 binding to VLA-4, pilot screen, VLA-4 allosteric modulator project, U937 cells, HUTS-21 mAb, flow cytometry, validation set (AID 2674;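 active means inhibition above 50%, about 3 SD of the validation set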;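 further: antibody binding induced by the VLA-4 ligand LDV present at three times its Kd; 0% = LDV ligand with antibody and no compound and 100% = antibody without LDV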); conditions: HUTS-21 LIBS mAb binding, at 6.7 µM, stronger effect = higher value, binding induced by LDV ligand
[8] = superoxide lowering in aged yeast cells, pilot screen, validation compound set (AID 2706;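 active means superoxide response below 65% of plate, a cut near 3 SD across the whole screen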;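 further: yeast exposed to compound for one week at 30 degrees C before staining; 100% = mean of all compound wells on the same plate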); conditions: S. cerevisiae aging, superoxide DHE fluorescence; at 10 µM; stronger effect = lower value
[9] = target: Beta-adrenergic receptor kinase 1 (Homo sapiens) (UniProt P25098); assay: GRK2 binders displacing RNA aptamer, biochemical, validation, human GRK2, bead flow cytometry (AID 488806;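 active means aptamer binding inhibition above 30%, about 3 SD of noise from non-fluorescent compounds; inactive means inhibition at or below 30%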); conditions: bead-bound GRK2, FAM-aptamer displacement, at 10 µM, stronger effect = higher value
[10] = target: Beta-2 adrenergic receptor (Homo sapiens) (UniProt P07550); assay: beta2AR agonists driving receptor internalization, pilot screen, cell-based, FAP fluorogen, flow cytometry, validation set (AID 504459;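 active means percent response above 42, roughly 3 SD of non-fluorescent test compounds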;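 further: agonist-driven loss of surface beta2AR via internalization measured by FAP dye flow cytometry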); conditions: Am2.2-beta2AR cells, FAP surface receptor flow cytometry; at 10 µM; stronger effect = higher value
[11] = target: AP-2 complex subunit beta (Homo sapiens) (UniProt P63010); assay: inhibitors of arrestin peptide binding to AP2, pilot screen, biochemical, validation set, GST-AP2 beads, flow cytometry (AID 504541;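 active means inhibition above 54%, about 3 SD of non-fluorescent compounds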;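 further: AP2 carries R879A mutation and is captured from E. coli lysate; bead-bound FITC arrestin peptide fluorescence measuring arrestin peptide binding to AP2; 0% = DMSO wells and 100% = excess unlabeled arrestin peptide control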); conditions: FITC arrestin peptide, at 10 µM, stronger effect = higher value, AP2 beta2 appendage fragment, R879A mutant
[12] = yeast V-ATPase proton transport modulators, S. cerevisiae, pHLuorin, HTS validation (AID 504600; in the data active means response above about 15%;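 further: plate controls were DMSO for no effect and reference compound for full effect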); conditions: S. cerevisiae pHLuorin cytosolic pH, at 10 µM, stronger effect = higher value
[13] = test system: anti-desmoglein-3 scFv antibody binding to human DSG3; assay: inhibitors of anti-DSG3 scFv binding to DSG3, pilot screen, biochemical, validation compound set, bead-based, flow cytometry (AID 588368;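 active means binding below the plate cutoff, the plate median minus 3 SD, with a reading above zero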;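 further: signal is the median channel fluorescence of bead-bound GFP antibody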); conditions: Protein G beads, DSG3-Fc, scFv-GFP binding, at 10 µM, stronger effect = lower value
[14] = inhibitors of fungal efflux pumps CDR1, CDR2, MDR1, pilot screen, validation compound set, multiplex, phenotypic (AID 588506;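 active means efflux inhibition above 0.42, the validation set average plus 4 SD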;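 further: Nile Red retained in cells so higher fluorescence means more efflux inhibition; 0 = negative control wells and 1 = enniatin B 25 µM full block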); conditions: S. cerevisiae pump-expressing triplex, Nile Red efflux flow cytometry; at 10 µM; stronger effect = higher value; the pumps come from Candida albicans
[15] = target: ATP-binding cassette sub-family B member 6 (Homo sapiens) (UniProt Q9NP58); assay: ABCB6 transporter inhibitors, pilot screen, K562-ABCB6 cells, flow cytometry, validation set (AID 588550;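 active means inhibition above the screen-wide mean plus 3 SD, about 51%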;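 further: 0% = DMSO wells and 100% = benzethonium chloride 70 µM positive control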); conditions: K562-ABCB6 porphyrin accumulation, 1 h, at 10 µM, stronger effect = higher value
[16] = promoters of myeloid differentiation in arrested cells, primary screen, cell-based, GFP/MAC1 double positive, flow cytometry, validation set (AID 588685;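 active means differentiation response of at least 50%, scaled between solvent and reference control, from cells with both markers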;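 further: compound exposure lasts four days before antibody staining and flow analysis; 0% = DMSO wells and 100% = 5 µM fulvestrant positive control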); conditions: ER-HoxA9 marrow cells, stronger effect = higher value, normalized: vehicle 0, fulvestrant 100

Chain of Beta-2 adrenergic receptor (Homo sapiens) (P07550 whole entry, looked up): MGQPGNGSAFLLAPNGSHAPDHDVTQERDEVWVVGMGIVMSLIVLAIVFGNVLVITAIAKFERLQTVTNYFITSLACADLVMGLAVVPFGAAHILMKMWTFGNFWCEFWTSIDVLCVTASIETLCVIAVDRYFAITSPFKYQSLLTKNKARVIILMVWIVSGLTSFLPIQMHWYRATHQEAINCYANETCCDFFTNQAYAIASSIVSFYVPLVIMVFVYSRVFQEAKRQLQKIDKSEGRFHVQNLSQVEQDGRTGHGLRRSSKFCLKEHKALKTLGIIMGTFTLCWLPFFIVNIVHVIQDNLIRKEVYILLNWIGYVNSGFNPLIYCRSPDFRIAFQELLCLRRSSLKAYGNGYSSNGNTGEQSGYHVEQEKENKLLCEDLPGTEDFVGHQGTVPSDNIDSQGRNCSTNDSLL
Chain of Integrin beta-1 (Homo sapiens) + Integrin alpha-4 (Homo sapiens) (P05556 whole entry, looked up): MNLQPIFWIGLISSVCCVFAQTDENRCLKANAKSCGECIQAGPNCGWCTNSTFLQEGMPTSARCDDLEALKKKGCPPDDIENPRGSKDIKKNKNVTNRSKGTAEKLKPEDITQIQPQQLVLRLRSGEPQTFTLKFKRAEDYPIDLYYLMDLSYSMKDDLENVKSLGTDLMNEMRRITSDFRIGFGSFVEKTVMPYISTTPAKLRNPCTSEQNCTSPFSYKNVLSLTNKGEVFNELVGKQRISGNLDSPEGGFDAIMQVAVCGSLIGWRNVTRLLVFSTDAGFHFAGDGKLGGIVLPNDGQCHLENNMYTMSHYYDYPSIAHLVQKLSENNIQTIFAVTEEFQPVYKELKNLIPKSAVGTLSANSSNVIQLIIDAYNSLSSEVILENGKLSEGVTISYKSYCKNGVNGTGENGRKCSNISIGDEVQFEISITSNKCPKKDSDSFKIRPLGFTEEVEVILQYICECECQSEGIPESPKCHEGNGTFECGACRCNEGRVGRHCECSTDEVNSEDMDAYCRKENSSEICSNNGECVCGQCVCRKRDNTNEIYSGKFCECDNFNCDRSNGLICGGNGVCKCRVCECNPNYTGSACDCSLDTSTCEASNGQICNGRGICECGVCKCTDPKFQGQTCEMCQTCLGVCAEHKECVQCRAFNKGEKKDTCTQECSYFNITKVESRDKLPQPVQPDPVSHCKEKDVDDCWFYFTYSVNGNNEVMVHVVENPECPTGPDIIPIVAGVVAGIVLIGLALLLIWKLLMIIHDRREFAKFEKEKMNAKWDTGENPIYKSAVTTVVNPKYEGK
Chain of Integrin beta-1 (Homo sapiens) + Integrin alpha-4 (Homo sapiens) (P13612 whole entry, looked up): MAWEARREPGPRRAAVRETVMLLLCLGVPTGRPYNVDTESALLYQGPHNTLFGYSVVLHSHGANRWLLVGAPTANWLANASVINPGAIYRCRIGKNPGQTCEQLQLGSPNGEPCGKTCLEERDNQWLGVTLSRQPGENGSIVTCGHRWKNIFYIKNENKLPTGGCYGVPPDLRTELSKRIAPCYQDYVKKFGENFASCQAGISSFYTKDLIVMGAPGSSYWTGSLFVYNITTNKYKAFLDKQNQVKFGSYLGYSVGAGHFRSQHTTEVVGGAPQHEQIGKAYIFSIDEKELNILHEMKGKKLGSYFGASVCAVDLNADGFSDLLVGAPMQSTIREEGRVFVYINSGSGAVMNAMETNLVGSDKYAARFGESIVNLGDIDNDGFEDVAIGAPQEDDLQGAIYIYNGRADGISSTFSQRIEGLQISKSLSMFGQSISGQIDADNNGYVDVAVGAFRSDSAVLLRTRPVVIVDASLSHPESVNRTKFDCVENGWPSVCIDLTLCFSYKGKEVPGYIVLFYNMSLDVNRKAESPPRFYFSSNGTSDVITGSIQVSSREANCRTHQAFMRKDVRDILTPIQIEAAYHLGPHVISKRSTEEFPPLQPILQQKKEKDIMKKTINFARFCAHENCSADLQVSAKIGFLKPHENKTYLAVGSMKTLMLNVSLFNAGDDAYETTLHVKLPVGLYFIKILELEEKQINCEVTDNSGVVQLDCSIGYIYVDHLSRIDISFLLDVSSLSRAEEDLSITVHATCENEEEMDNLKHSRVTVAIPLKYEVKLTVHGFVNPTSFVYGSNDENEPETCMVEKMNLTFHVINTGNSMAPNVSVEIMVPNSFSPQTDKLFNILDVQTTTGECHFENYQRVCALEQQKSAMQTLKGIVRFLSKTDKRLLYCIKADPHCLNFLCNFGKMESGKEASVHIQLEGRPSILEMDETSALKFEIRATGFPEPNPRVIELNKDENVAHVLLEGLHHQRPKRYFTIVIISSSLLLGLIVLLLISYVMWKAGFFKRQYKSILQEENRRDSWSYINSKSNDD
Chain of ATP-binding cassette sub-family B member 6 (Homo sapiens) (Q9NP58 whole entry, looked up): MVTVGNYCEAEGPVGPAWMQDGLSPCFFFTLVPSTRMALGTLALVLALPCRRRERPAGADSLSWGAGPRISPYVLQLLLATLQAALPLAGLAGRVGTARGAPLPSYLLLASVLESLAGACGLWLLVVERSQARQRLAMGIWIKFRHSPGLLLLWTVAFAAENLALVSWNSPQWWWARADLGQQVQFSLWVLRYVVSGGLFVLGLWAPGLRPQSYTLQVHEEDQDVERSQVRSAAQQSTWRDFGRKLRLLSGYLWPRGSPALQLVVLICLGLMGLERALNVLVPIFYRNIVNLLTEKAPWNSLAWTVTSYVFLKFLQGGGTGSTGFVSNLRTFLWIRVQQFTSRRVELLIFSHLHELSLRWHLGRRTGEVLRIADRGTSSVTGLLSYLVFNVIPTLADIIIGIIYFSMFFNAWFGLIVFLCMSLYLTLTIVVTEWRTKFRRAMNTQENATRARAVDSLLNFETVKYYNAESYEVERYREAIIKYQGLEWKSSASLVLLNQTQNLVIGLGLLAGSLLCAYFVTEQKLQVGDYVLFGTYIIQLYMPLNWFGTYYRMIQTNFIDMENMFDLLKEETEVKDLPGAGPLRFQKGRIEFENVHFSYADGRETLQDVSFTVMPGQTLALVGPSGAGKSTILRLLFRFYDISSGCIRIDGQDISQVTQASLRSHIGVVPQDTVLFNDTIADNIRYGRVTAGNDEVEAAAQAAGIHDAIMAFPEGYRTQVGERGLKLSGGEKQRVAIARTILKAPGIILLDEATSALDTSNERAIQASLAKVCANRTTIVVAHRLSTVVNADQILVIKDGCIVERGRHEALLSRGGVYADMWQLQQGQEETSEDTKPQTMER
Chain of AP-2 complex subunit beta (Homo sapiens) (P63010 whole entry, looked up, the tested form may be a part, one chain of several): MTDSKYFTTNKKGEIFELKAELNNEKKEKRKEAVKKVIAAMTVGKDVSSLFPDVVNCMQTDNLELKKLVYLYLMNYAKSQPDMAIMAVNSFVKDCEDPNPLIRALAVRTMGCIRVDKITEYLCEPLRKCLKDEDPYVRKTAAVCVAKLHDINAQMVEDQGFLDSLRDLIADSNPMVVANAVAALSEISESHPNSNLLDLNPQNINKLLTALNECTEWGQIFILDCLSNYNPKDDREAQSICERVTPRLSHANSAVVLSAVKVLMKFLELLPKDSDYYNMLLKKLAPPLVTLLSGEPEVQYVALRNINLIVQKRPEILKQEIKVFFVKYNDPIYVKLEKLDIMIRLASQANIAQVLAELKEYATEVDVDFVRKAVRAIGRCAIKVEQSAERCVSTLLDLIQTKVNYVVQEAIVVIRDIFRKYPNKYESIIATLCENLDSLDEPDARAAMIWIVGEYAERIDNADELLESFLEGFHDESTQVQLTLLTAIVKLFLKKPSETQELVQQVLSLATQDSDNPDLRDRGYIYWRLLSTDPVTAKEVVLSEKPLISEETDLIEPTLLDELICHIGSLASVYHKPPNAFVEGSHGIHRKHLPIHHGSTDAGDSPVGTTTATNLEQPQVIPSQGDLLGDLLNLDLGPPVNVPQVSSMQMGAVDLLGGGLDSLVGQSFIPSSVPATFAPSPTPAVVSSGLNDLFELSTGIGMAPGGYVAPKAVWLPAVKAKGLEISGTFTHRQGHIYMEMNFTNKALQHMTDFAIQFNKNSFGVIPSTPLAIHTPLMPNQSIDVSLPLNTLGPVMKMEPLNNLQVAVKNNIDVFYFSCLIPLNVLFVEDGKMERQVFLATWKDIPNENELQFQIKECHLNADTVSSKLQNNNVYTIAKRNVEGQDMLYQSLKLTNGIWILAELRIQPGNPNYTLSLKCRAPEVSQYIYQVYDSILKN
Chain of Beta-adrenergic receptor kinase 1 (Homo sapiens) (P25098 whole entry, looked up): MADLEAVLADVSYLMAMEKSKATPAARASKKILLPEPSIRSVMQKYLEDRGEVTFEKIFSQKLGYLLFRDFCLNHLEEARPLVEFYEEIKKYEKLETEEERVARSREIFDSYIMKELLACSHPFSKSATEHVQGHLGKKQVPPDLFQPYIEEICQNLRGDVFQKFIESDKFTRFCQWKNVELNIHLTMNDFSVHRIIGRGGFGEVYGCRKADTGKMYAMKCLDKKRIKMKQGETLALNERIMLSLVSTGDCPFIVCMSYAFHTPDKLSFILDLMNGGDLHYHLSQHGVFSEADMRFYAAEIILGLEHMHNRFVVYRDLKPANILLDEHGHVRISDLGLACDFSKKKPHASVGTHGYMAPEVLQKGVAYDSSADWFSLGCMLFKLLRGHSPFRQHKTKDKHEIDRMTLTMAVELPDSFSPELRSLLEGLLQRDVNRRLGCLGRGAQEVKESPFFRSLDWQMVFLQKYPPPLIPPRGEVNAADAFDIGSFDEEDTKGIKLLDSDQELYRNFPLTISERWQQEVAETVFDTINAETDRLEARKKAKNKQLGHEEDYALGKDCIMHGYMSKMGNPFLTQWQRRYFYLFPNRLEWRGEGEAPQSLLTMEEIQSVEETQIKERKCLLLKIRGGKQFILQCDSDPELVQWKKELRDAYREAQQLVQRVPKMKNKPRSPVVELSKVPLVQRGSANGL

COc1cccc2c(O)cc(=O)n(C)c12
61.5%: double positive events [6]
inactive: percent of DMSO control GFP [1] 96.9% | GFP response vs DMSO [2] 111% | percent response of DMSO control [3] 96.7% | GFP response vs DMSO [4] 116% | GFP response, % of DMSO [5] 100% | vesicle binding response [6] 169% | inhibition [7] 3.67% | superoxide response (% of plate) [8] 98.4% | aptamer binding inhibition [9] -1% | response [10] 5.82% | inhibition [11] 25% | response [12] -5.16% | binding (% of control) [13] 101% | efflux inhibition (fraction of control) [14] -0.17 | inhibition [15] 4% | differentiation response [16] -21.6%

COc1ccc(C2C3CCCCC3(O)CCN2C(=O)c2cccs2)cc1 (stereo unspecified)
61.4%: double positive events [6]
inactive: percent of DMSO control GFP [1] 102% | GFP response vs DMSO [2] 105% | percent response of DMSO control [3] 97% | GFP response vs DMSO [4] 107% | GFP response, % of DMSO [5] 107% | vesicle binding response [6] 376% | inhibition [7] -0.27% | superoxide response (% of plate) [8] 102% | aptamer binding inhibition [9] 4% | response [10] -26.4% | inhibition [11] -1.09% | response [12] -1.21% | binding (% of control) [13] 99% | efflux inhibition (fraction of control) [14] 0.12 | inhibition [15] -4% | differentiation response [16] -1.05%

O=C(/C=C/c1ccc2c(c1)OCCCO2)c1ccc2ccccc2c1O
inactive: percent of DMSO control GFP [1] 97.3% | GFP response vs DMSO [2] 102% | percent response of DMSO control [3] 99.6% | GFP response vs DMSO [4] 112% | GFP response, % of DMSO [5] 109% | vesicle binding response [6] 215% | inhibition [7] -76.9% | superoxide response (% of plate) [8] 102% | aptamer binding inhibition [9] 8% | response [10] -12.2% | inhibition [11] -2.45% | response [12] 2.01% | binding (% of control) [13] 98.5% | efflux inhibition (fraction of control) [14] 0.04 | inhibition [15] 6% | differentiation response [16] -7.94%
59.6%: double positive events [6]

COc1ccc(NC(=O)Nc2ccc(C(C)C)cc2)cc1
56.2%: double positive events [6]
inactive: percent of DMSO control GFP [1] 104% | GFP response vs DMSO [2] 103% | percent response of DMSO control [3] 101% | GFP response vs DMSO [4] 95.9% | GFP response, % of DMSO [5] 88.6% | vesicle binding response [6] 126% | inhibition [7] 20.4% | superoxide response (% of plate) [8] 98.7% | aptamer binding inhibition [9] 7% | response [10] 2.17% | inhibition [11] -5.4% | response [12] -1.78% | binding (% of control) [13] 97.3% | efflux inhibition (fraction of control) [14] 0.03 | inhibition [15] -11% | differentiation response [16] 2.74%

NC[C@H]1O[C@H](O[C@H]2[C@H](O)[C@@H](O[C@H]3O[C@H](CO)[C@@H](O)[C@H](N)[C@H]3O)[C@H](N)C[C@@H]2N)[C@H](N)C[C@@H]1O
63.2%: double positive events [6]
inactive: percent of DMSO control GFP [1] 101% | GFP response vs DMSO [2] 102% | percent response of DMSO control [3] 95.1% | GFP response vs DMSO [4] 109% | GFP response, % of DMSO [5] 110% | vesicle binding response [6] 273% | inhibition [7] 12.5% | superoxide response (% of plate) [8] 110% | aptamer binding inhibition [9] 3% | response [10] -5.14% | inhibition [11] -4.09% | response [12] -21.1% | binding (% of control) [13] 109% | efflux inhibition (fraction of control) [14] 0.04 | inhibition [15] 2% | differentiation response [16] -7.94%

COc1ccc(/C=C/C(=O)c2cc3cccc(OC)c3oc2=O)cc1
57.4%: double positive events [6]
inactive: percent of DMSO control GFP [1] 103% | GFP response vs DMSO [2] 106% | percent response of DMSO control [3] 103% | GFP response vs DMSO [4] 106% | GFP response, % of DMSO [5] 95.7% | vesicle binding response [6] 172% | inhibition [7] -11.8% | superoxide response (% of plate) [8] 107% | aptamer binding inhibition [9] 0% | response [10] 7.46% | inhibition [11] 4.15% | response [12] 1.33% | binding (% of control) [13] 96% | efflux inhibition (fraction of control) [14] 0.03 | inhibition [15] -11% | differentiation response [16] 2.74%

Cc1cnc(NC(=O)C2=C(O)c3ccccc3S(=O)(=O)N2C)s1
65.2%: double positive events [6]
inactive: percent of DMSO control GFP [1] 107% | GFP response vs DMSO [2] 112% | percent response of DMSO control [3] 88.4% | GFP response vs DMSO [4] 80.8% | GFP response, % of DMSO [5] 92.9% | vesicle binding response [6] 958% | inhibition [7] -6.68% | superoxide response (% of plate) [8] 109% | aptamer binding inhibition [9] 3% | response [10] 1.12% | inhibition [11] 8.13% | response [12] 1.87% | binding (% of control) [13] 93.7% | efflux inhibition (fraction of control) [14] 0.27 | inhibition [15] 14% | differentiation response [16] 12%

Cc1ccc(/C=N/NC(=O)C2(C)CC2(Br)Br)cc1 (stereo unspecified)
60.8%: double positive events [6]
inactive: percent of DMSO control GFP [1] 101% | GFP response vs DMSO [2] 98.7% | percent response of DMSO control [3] 98.6% | GFP response vs DMSO [4] 130% | GFP response, % of DMSO [5] 105% | vesicle binding response [6] 184% | inhibition [7] -7.79% | superoxide response (% of plate) [8] 84.5% | aptamer binding inhibition [9] -4% | response [10] -4.63% | inhibition [11] 4.52% | response [12] 1.48% | binding (% of control) [13] 104% | efflux inhibition (fraction of control) [14] -0.22 | inhibition [15] -2% | differentiation response [16] -11.9%
